Source: PubChem BioAssay AID504339 (National Center for Advancing Translational Sciences (NCATS), 2011)
The whole screen tested about 390,000 compounds, of which about 17,000 (4.4%) were called active. About 8% were inconclusive and are not listed. The call rests on the fitted dose curve; in most records, active means well fitted inhibition curve with a large enough effect; inconclusive means small, poorly fitted or top-dose-only effect; inactive means no such curve, though single readings can be large or run the other way. The full list was thinned out, with actives kept by preference.

What follows are compounds tested against Lysine-specific demethylase 4A (Homo sapiens) (UniProt O75164) (assay: qHTS Assay for Inhibitors of JMJD2A-Tudor Domain). Details: AlphaScreen JMJD2A-Tudor / H3K4me3 peptide binding; series mostly up to 114 µM; activity change, negative = inhibition: at the top concentration.
Sequence of Lysine-specific demethylase 4A (Homo sapiens) (O75164 whole entry, looked up, the tested form may be a part): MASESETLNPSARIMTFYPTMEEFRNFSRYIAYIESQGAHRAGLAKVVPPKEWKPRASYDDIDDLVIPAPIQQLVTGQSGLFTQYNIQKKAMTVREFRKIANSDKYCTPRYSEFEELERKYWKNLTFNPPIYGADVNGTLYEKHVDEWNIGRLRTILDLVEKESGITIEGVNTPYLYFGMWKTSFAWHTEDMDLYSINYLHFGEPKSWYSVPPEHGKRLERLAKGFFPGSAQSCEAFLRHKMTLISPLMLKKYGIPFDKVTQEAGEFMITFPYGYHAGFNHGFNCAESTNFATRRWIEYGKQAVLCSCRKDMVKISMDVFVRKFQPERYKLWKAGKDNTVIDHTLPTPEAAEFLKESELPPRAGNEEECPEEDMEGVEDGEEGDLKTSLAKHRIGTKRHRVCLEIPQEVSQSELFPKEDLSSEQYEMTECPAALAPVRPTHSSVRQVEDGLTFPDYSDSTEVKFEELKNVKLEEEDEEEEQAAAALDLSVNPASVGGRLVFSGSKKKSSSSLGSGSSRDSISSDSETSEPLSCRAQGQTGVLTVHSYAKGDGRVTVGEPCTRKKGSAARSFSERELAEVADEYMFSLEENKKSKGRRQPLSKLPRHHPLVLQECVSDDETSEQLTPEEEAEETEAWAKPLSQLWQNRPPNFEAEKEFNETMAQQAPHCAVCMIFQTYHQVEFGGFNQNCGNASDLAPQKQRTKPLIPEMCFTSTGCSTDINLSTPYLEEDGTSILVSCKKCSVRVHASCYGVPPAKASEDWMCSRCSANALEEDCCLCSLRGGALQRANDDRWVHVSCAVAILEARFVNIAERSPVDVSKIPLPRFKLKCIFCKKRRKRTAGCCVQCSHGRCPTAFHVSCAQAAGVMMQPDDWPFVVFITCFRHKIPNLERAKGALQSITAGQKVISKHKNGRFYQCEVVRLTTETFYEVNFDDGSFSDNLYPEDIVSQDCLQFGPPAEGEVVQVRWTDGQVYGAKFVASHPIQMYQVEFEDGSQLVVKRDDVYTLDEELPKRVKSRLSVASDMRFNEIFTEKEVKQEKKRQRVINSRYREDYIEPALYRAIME
Further: nearly all actives have a fitted effect of over 50% in size.
On the % scale 0 is the no-effect control and ±100 the full control effect; potency means the concentration at half of the fitted maximal effect.

Potency, inactive:
Cc1c(Br)c([N+](=O)[O-])nn1CC(=O)N1CCN(Cc2ccccc2)CC1

Potency, active:
Cc1c(CC(=O)N2CCN(C(=O)C3COc4ccccc4O3)CC2)c(=O)oc2c(O)c(O)ccc12 (stereo not drawn) 2.82 µM
CC(C)(C)C(=O)OCc1nc(-c2ccc(O)c(O)c2)cs1 3.55 µM
O=C(O)c1n[nH]nc1-c1ccccc1 4.47 µM
Cc1nc(CNc2ncnc3ccc(-c4ccc5c(c4)OCO5)cc23)cs1 79.4 µM
Oc1ccc(CN2CCN(c3ncccn3)CC2)cc1 50.1 µM
CC(=O)N1c2ccc(S(=O)(=O)NCCC(=O)N(C)C3CCCCC3)cc2CC1C (stereo not drawn) 14.1 µM
Nc1ccc(Nc2ccccc2)cc1 39.8 µM
O=C(/C=C/Sc1ncn[nH]1)c1ccc(Cl)cc1 31.6 µM
COc1ccc(CCCc2nnc(SCc3nc4ccccc4c(=O)[nH]3)n2C)cc1 15.8 µM
c1ccc(CSc2nnc(-c3ccco3)c(-c3ccco3)n2)cc1 17.8 µM
O=S(=O)(Nc1ccc(O)c2ccccc12)c1ccc(OC(F)(F)F)cc1 50.1 µM
O=C(Cc1nn[nH]n1)NCCC1=CCCCC1 50.1 µM

Activity change, negative = inhibition, inactive:
Cc1ccc(-c2cn3c(n2)sc2cc(C(=O)NCc4cccs4)ccc23)c(C)c1 68.4%
CC(C)(C)OC(=O)N1CCC(c2c(C(=O)NCc3ccccn3)cnn2-c2ccc(F)cc2)CC1 -5.83%
Cc1cccc(C)c1NC(=O)CSc1nnc(-c2ccccc2)n1Cc1ccc2c(c1)OCO2 -23.6%
CCN(C(=O)Cn1c(=O)nc(-c2ccccc2)c2cc(Cl)ccc21)c1cccc(C)c1 -7.95%
COc1cc(/C=C/C(=O)OCC(=O)c2ccccc2)cc(OC)c1OC -8.47%
Cc1nn(C)cc1C(=O)NNC(=S)Nc1ccc(Cl)cc1 -20.5%
CSc1ccc(CCNC(=O)c2cnn(-c3ccccc3)c2-n2cccc2)cc1 -15.8%
CC1CCC(N2CC(=O)N(CCC3=CCCCC3)C(c3ccc(F)cc3)C2=O)CC1 (stereo not drawn) 7.65%
CCN1CCN(C(c2ccc(C)cc2)c2c(O)cc(C)n(Cc3ccco3)c2=O)CC1 (stereo not drawn) -20.5%
CCc1nn(CC(=O)Nc2cc(C)cc(C)c2)c(=O)c2cc3sccc3n12 -14.9%
COc1ccc(Cn2ccn(Cc3cccc(OC)c3)c(=O)c2=O)cc1 -12.8%
COc1ccc(-c2nc(S(=O)(=O)c3ccccc3)c(N3CCCCC3)o2)cc1 -10%
O=S(=O)(c1cccs1)N1CCN(Cc2ccccc2)CC1 -5.93%
Cc1ccc(CNC(=O)CSC2=Nc3ccccc3C3=NC(C)C(=O)N23)cc1 (stereo not drawn) -6.62%
O=S(=O)(Nc1ccc2nc(-c3cccc(Cl)c3)oc2c1)c1ccccc1 -16.6%
Cc1ccc2cccc(NC(=O)c3ccc(OC(C)C)cc3)c2n1 -1.99%
O=C(CSc1ncc(CO)n1Cc1ccc(F)cc1)NCc1ccco1 -12.1%
CCC(=O)N1CCc2cc(S(=O)(=O)NC(C(=O)Nc3ccc(C(C)=O)cc3)C(C)C)ccc21 (stereo not drawn) -12.7%
COc1ccc(C2C3=C(CCCC3=O)N(CC(=O)O)C3=C2C(=O)CCC3)cc1 -20.6%
Cc1ccc(NC(=O)Nc2sc3nc4n(c(=O)c3c2C)CCC(C)CC4)c(Cl)c1 (stereo not drawn) -6.18%
CCOc1cc(C2C(C(=O)c3ccco3)=C(O)C(=O)N2Cc2ccccc2)ccc1O (stereo not drawn) -27.6%
Cc1nc(Cl)c(C#N)c2c1CCCC2 -0.685%
Cc1cc(C)n(-c2nc(C(F)(F)F)nc3ccccc23)n1 -5.54%
C=CCNC(=S)N/N=C/c1ccc(C)s1 -23.5%
O=C(COc1ccc(Cl)cc1Cl)N/N=C/c1ccccn1 6.74%
Cn1nc(-c2ccccc2)c(-c2ccccc2)c(C(=O)Nc2ccc(S(N)(=O)=O)cc2)c1=O -18.9%
CCOc1ccccc1CNC(=O)C1CCCN(S(=O)(=O)c2ccc3c(ccn3C)c2)C1 (stereo not drawn) -24%
O=S(=O)(NCCc1ccncc1)c1ccccc1 -7.32%
O=C(NCCc1ccccc1)C(=O)NCC(c1ccco1)S(=O)(=O)c1ccccc1 (stereo not drawn) -9.42%
O=C(CCC1CCCN(C(=O)c2ccc(F)c(F)c2)C1)N1CCN(c2ccccn2)CC1 (stereo not drawn) -7.35%
COc1ccccc1NC(=O)CSC1=Nc2ccccc2C2=NC(CC(=O)NCc3cccs3)C(=O)N12 (stereo not drawn) -15.7%
Cc1cc(=O)oc2cc(OCC(=O)N3CCN(c4ccc(F)cc4)CC3)c(Cl)cc12 -18.3%
Cn1c(SCC(=O)N2CCCC2)nnc1-c1ccc2c(c1)OCO2 -0.758%
CCOc1ccc(N(CC)S(=O)(=O)N2CCCC(C(=O)NCc3ccc(SC)cc3)C2)cc1 (stereo not drawn) -20.5%
COc1cccc(C(=O)NC2(C(F)(F)F)C(=O)Nc3c2c(=O)[nH]c(=O)n3-c2ccc(C)cc2)c1 (stereo not drawn) -7.22%
CCOC(=O)c1c(NC(=O)/C=C/c2ccc(OC)cc2)sc2c1CCC(C)C2 (stereo not drawn) 6.21%
Cc1ccc(C)c(Cn2c(=O)n(CCC(=O)NCc3ccc4c(c3)OCO4)c(=O)c3sccc32)c1 0%
Cc1[nH]c2ccc(S(N)(=O)=O)cc2c1C -20.5%
O=C(COc1ccccc1Cl)Nc1ccc2nc(SCC(=O)N3CCCC3)sc2c1 -12.6%
CCOc1ccc(NC(=O)c2c(NC(=O)Cc3ccccc3)sc3c2CCC(C)C3)cc1 (stereo not drawn) -34%
O=C(NC1CCCCC1)c1ccc2c(c1)N(Cc1ccc(Cl)cc1)C(=O)c1ccccc1S2=O (stereo not drawn) -18.2%
CCOc1cc(C(=O)NCCc2csc3nc(-c4ccc(C)cc4)nn23)cc(OCC)c1OCC 3.3%
COc1ccccc1N1CCN(Cc2cc(OC)c3c(c2)OCO3)CC1 -27.9%
C=CCn1c(=S)sc2c(=O)[nH]c(C)nc21 -6.04%
O=C(CCC(=O)NNc1nc2ccccc2c2nc(-c3ccccc3)nn12)NCCCN1CCCC1=O -12.6%
COc1cc(OC)c(NC(=O)c2cnc(N3CCCC3)nc2C)cc1Cl 5.63%
CC(=O)Nc1ccc(NC(=O)c2cc3sccc3n2Cc2ccc(F)cc2)cc1 -17.8%
Cc1nc2ccn(Cc3cccs3)c(=O)c2cc1C(=O)NCc1ccc(Cl)cc1 -15.3%
COc1ccccc1N1CCN(c2ncnc3onc(-c4cccc(Cl)c4)c23)CC1 -13.2%
CCOC(=O)c1ccccc1NC(=O)c1sc2nc(-c3ccc(F)cc3)cn2c1C -18.2%
